The values below come from PubChem BioAssay AID651815 (National Center for Advancing Translational Sciences (NCATS), 2012).

Molecules are shown by their SMILES. The whole screen tested about 2,100 compounds, of which about 1,100 (52%) were called active. Inconclusive results (about 29%) are left out. Calls come from the whole dose curve; as a rule, active = well fitted inhibition curve with a large enough effect; inconclusive = small, poorly fitted or top-dose-only effect; inactive = no such curve, though single readings can be large or run the other way. The set was probably picked from earlier hits. The list shows a part of the results.
Potency is the fitted concentration of half-maximal effect.

For the assay, the target named is DNA dC->dU-editing enzyme APOBEC-3F (Homo sapiens) (UniProt Q8IUX4). Kind of assay: qHTS for inhibitors of Vif-A3F interactions: Cherry picks counterscreen. Note: nearly all actives have a fitted effect of over 65% in size. The settings on record: HeLa A3F-eYFP/Vif cells, eYFP fluorescence, 24 h; series mostly up to 46.1 µM. The source says: The recent discovery and characterization of host restriction factors, which provide a potent defense to invading retroviruses, has provided new targets for antiviral drug development. APOBEC3G (A3G) and APOBEC3F (A3F) are potent cytidine deaminases that block HIV-1 replication; HIV-1 expresses the Vif protein, which counteracts A3G and A3F by binding to them and inducing their proteasomal degradation. The Vif-A3G and Vif-A3F interactions provide two potential targets for development of small molecules which can interfere with the ability of Vif to degrade A3G or A3F. […] To identify inhibitors that can interfere with Vif mediated degradation of A3G and A3F, we have developed Hela cell lines that stably express A3G or A3F tagged with eYFP at the C-terminal end (A3G-eYFP or A3F-eYFP, respectively) and Vif. In the absence of an inhibitor, Vif induces degradation of A3G-eYFP and A3F-eYFP, and the cells are not fluorescent. In the presence of an inhibitor, it is expected that Vif will be unable to degrade A3G-eYFP and/or A3F-eYFP, resulting in an increase in yellow fluorescence. In this counterscreen assay, Vif A3F was screened against the cherry picks ordered from the MLSMR. NIH Chemical Genomics Center [NCGC] NIH Molecular Libraries Probe Centers Network [MLPCN] MLPCN Grant: MH093245 Assay Submitter (PI): Vinay Pathak, National Cancer Institute
Chain of DNA dC->dU-editing enzyme APOBEC-3F (Homo sapiens) (Q8IUX4 whole entry, looked up): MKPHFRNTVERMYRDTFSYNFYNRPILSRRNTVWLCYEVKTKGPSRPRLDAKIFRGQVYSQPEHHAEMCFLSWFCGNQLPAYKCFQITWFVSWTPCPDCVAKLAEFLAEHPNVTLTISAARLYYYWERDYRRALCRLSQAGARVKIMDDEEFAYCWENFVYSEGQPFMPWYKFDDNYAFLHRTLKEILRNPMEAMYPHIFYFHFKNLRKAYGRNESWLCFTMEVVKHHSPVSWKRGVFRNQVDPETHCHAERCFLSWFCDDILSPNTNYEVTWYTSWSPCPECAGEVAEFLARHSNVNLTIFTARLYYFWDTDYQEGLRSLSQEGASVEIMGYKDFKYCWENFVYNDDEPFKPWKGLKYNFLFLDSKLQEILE
A3F-Vif cells were harvested from T225 flask and resuspended in phenol free OPTI-MEM medium with 5% FBS. Then 5 uL of 140,000 cells/mL resuspended cells was dispensed into each well of low base Aurora COC 1,536-well plates (black walled, clear bottom) using a Multidrop Combi dispenser. After overnight culture at 37 deg C with 5% CO2, a total of 23 nL of compounds at 5 selected concentrations from the NPC or positive control (2 mM stock of MG132) in DMSO was transferred to each well of the assay plate using a pintool (Kalypsys, San Diego, CA), and the plates were further incubated at 37 deg C with 5% CO2 for 24 hours. After that, the plates were measured on Acumen Explorer (TTP Lab Tech). The fluorescence was detected by 488 nm/Ex and […].
In general terms: qHTS replaces the single test concentration by a dilution series.
As for `CN(/N=C/c1ccc(N(C)C)cc1)C1=NS(=O)(=O)c2ccccc21`, the Potency was 11.2 µM (active). Under `Cc1ccc(O)c(Nc2c3ccccc3nc3ccccc23)c1` stands “inactive”; under `O=C1COc2ccc(C(=O)CSc3nc4ccccc4c(=O)n3-c3ccc(Cl)c(Cl)c3)cc2N1`, 23.1 µM (active). Regarding `C/C(=N\NC(=O)c1cc(-c2ccncc2)nc2ccccc12)c1ccc(N2CCOCC2)cc1`, the Potency result is “inactive”. Under `Cc1ccc(CNC(=O)c2ccc3c(c2)NC(=O)C(CS(=O)(=O)Cc2cccc(C)c2)N3)cc1` (centres undefined) stands 18.4 µM (active); under `C=CCn1c(SCc2c(C)noc2C)nc2cc(C(=O)O)ccc2c1=O`, 17.7 µM (active).

Consider `Cn1nnnc1SCCNCc1cc(Br)ccc1OCc1ccccc1Cl`, for which the Potency result was “inactive”.

Turning to `Cc1cccc(-c2noc(-c3ccc(NCc4ccco4)c([N+](=O)[O-])c3)n2)c1`, the Potency was 14.6 µM (active). `O=C(CSc1n[nH]c(-c2ccccn2)n1)Nc1ccc(Cl)cc1`: the Potency entry was “inactive”. For the molecule `COc1cc(OC)c(/C=C2\SC(=O)N(CC(=O)Nc3ccccc3F)C2=O)c(OC)c1`, the Potency is 12.5 µM (active). For `Cc1ccccc1NC(=O)c1ccc2c(c1)c(C)c(C)n2Cc1ccccc1`, the Potency was 6.51 µM (active).

Take `O=S(=O)(Nc1nc2ccccc2nc1Nc1cccc(S(=O)(=O)N2CCCCC2)c1)c1ccccc1`: the Potency was 18.4 µM (active). As to `COc1cccc(/C(O)=C/c2nc3ccc(C(=O)NCCc4cccc(C)c4)cc3[nH]c2=O)c1`, the Potency was 16.4 µM (active). With `CCN1C(=O)/C(=C/c2ccc(N3CCCC3)cc2)NC1=S`, the Potency is 20.6 µM (active). Turning to `CCC1=Nc2cc(C(=O)NCc3cccnc3)ccc2Sc2ccc(C)cc21`, the Potency was 5.59 µM (active). Under `COc1ccc2nc(C)cc(SCC(=O)N/N=C/c3cccc4ccccc34)c2c1` stands 6.27 µM (active); under `CN[C@H]1CCc2cc(OC)c(OC)c(OC)c2-c2ccc(N(C)CC(OC)OC)c(=O)cc21`, 2.8 µM (active); under `Cc1cc(OCC(=O)Nc2nnc(C3CC3)s2)ccc1Cl`, “inactive”. On to `COc1ccc(-c2cc3ccccc3oc2=O)cc1NC(=S)NC(=O)c1ccc2c(c1)OCCO2`, for which the Potency was 6.51 µM (active). For the molecule `Nc1c(C(=O)N/N=C/c2ccc(F)cc2)oc2nc(-c3ccccc3)cc(-c3ccco3)c12`, the Potency is 14 µM (active). For the molecule `COc1ccc(-c2csc(NC(=S)NC(=O)/C=C/c3ccco3)n2)cc1Br`, the Potency was 6.27 µM (active). In the case of `O=C1CC(c2cc(F)ccc2F)c2cc3c(cc2N1)CCC3` (centres undefined), the Potency is 3.14 µM (active).

With `Cc1cc2nc3c(=O)n(Cc4ccccc4)c(=O)[nH]c3nc2cc1N`, the Potency is 0.125 µM (active).

In the case of `CCN1/C(=C/c2cc[n+](C)cc2)C=Cc2cc(C)ccc21`, the Potency was 18.4 µM (active).

`CCOC(=O)N1CCN(c2c(NCc3ccc(F)cc3)c(=O)c2=O)CC1`: the Potency is 17.7 µM (active). Under `O=C(CN1c2cccc3cccc(c23)S1(=O)=O)Nc1ccc(S(=O)(=O)N2CCOCC2)cc1` stands “inactive”; under `Cc1nnc(NC(=O)c2sc3nc(-c4cccs4)cc(C(F)(F)F)c3c2N)s1`, 6.51 µM (active); under `COc1ccc2nc(SCC(=O)N3CC(=O)Nc4ccccc43)c(C#N)cc2c1`, 16.4 µM (active). Under `CCCN1C(=O)S/C(=C\c2ccc(N3CCOCC3)o2)C1=O` stands 3.96 µM (active). As to `CCN(CC)c1nc2cc(OC)ccc2cc1C#N`, the Potency entry was “inactive”. `CCS(=O)(=O)N1N=C(c2ccc(C)cc2)CC1c1cc2ccc(OC)cc2nc1Cl` (centres undefined): the Potency result is “inactive”.

On to `Cc1ccc(N=C2NC(=O)/C(=C/c3cn(C)c4ccccc34)S2)cc1C`, for which the Potency is 15.8 µM (active).

Take `CSc1cccc(NC(=O)c2cc3c(COC(C)=O)cnc(C)c3oc2=O)c1`: the Potency result was “inactive”. Under `N#Cc1c(C(F)(F)F)cc(-c2cccs2)nc1SCC(=O)Nc1cccc(C(F)(F)F)c1` stands 20.6 µM (active). Take `Cc1ccc(Nc2nc(Cl)c(C=O)s2)cc1Cl`: the Potency was 18.4 µM (active).

Regarding `O=C1Nc2ccc(Br)cc2C12NNc1ccccc1O2` (centres undefined), the Potency was 14 µM (active). Take `CC(=O)Nc1sc(/C(C#N)=C/c2ccc(Cl)c(Cl)c2)nc1-c1ccc(C)cc1`: the Potency is 2.59 µM (active). On to `Nc1c(C(=O)N/N=C/c2ccccc2Cl)oc2nc(-c3ccccc3)cc(-c3ccco3)c12`, for which the Potency was 10.3 µM (active). Turning to `COc1ccc(-c2cc(-c3nnc(COC(=O)c4ccncc4)o3)c3ccccc3n2)cc1OC`, the Potency entry was “inactive”. With `COC(=O)c1cnc(Nc2cc(C)ccc2OC)c2ccccc12`, the Potency result is “inactive”. For `CNC(=O)C(Sc1nc(C)nc2c1oc1ccccc12)C(C)=O` (centres undefined), the Potency result is “inactive”. Regarding `CNc1cncc(-c2cc(C)c(O)c(C)c2)n1`, the Potency was 4.44 µM (active). Under `O=C1c2cccc3c(N4CCCCC4)ccc(c23)C(=O)N1c1ccc(O)cc1` stands “inactive”.

In the case of `COc1ccc(C(=O)c2sc3nc(-c4ccc(C)cc4)cc(C(F)(F)F)c3c2N)cc1`, the Potency was 5.17 µM (active).

`COc1cc2c3nnc(-c4ccccc4)c-3cn(Cc3ccccc3F)c2cc1OC`: the Potency is 3.66 µM (active). Turning to `Cc1nnc(NC(=O)CSc2nc(C(C)C)nc3ccccc23)s1`, the Potency was 8.86 µM (active). On to `O=C(NCc1ccco1)C1Cc2c(-c3cccc(F)c3)ccnc2O1` (centres undefined), for which the Potency was 2.8 µM (active). Regarding `CCOC(=O)c1cc2n(c1/N=C/N(C)C)-c1ccccc1C2=O`, the Potency is 18.4 µM (active). Under `CC1=Nc2ccc(C)cc2/C1=C/c1c(N)n2oc(C)cc2nc1=O` stands 20.6 µM (active). Under `CCOc1ccc(-c2cc(C(=O)NCCc3ccc(OC)c(OC)c3)c3c(-c4ccc(F)cc4)[nH]nc3n2)cc1` stands 16.4 µM (active); under `O=C(N/N=C/c1ccsc1)c1cc(-c2cccs2)nc2ccccc12`, 15.8 µM (active); under `Oc1ccc(/C=N\Nc2nncc(-c3ccccc3)n2)cc1`, 19.8 µM (active). Under `COCCN1C(=O)/C(=C/c2ccc(N3CCCC3)cc2C)SC1=S` stands 2.91 µM (active); under `C/C(=N/Nc1ccc([N+](=O)[O-])cc1)c1c[nH]c2ccccc12`, “inactive”. For `CCOC(=O)c1[nH]c(C)c(C(=O)Nc2ccccc2F)c1C`, the Potency was 3.14 µM (active).

`NC(=O)C1CCN(c2nc3ccccc3nc2NS(=O)(=O)c2ccc(Br)cc2)CC1`: the Potency is 16.4 µM (active). In the case of `CCc1ccc(C(=O)/C=C/c2ccc([N+](=O)[O-])o2)cc1`, the Potency was 15.8 µM (active).

On to `N#Cc1c(C(F)(F)F)cc(-c2ccco2)nc1SCc1ccccn1`, for which the Potency was 16.4 µM (active). For the molecule `COc1cc(/C=N/Nc2cc(C)nc(NS(=O)(=O)c3ccccc3)n2)ccc1O`, the Potency entry was “inactive”.

With `S=C(NC1CCCCC1)N(CCc1ccccc1)CCc1ccccc1`, the Potency entry was “inactive”. Regarding `COc1cccc(C(=O)Nc2ccc(N3CCCC3)cc2)c1`, the Potency is 5.59 µM (active). Under `Cc1ccc(N2C(=O)[C@@H]3[C@H](C2=O)[C@H]2C=C(C(=O)c4ccccc4)C=CN2[C@@H]3C(=O)c2ccc(Cl)cc2)cc1` stands “inactive”; under `COc1ccc2nc(N3C(=O)/C(=C/c4ccccc4)NC3=S)sc2c1`, 13 µM (active). Under `COc1cc(Nc2nc3ccccc3n3nnnc23)cc(OC)c1OC` stands 13 µM (active); under `Cc1ccc(NC(=O)C2CCN(S(=O)(=O)c3ccc(Cl)c(C(F)(F)F)c3)CC2)nc1`, “inactive”; under `COc1ccc(-c2n[nH]c3c2CN(C(=O)c2ccc(OC)c(OC)c2)CC3)cc1`, 4.44 µM (active). Under `C/C(=N/N=C(\C)c1ccccc1O)c1ccccc1O` stands 18.4 µM (active); under `CCN(CC)c1ccc2cc(C(N)=O)c(=N)oc2c1`, “inactive”.

Regarding `CC(C)CN(CC(C)C)S(=O)(=O)c1ccc(C(=O)Nc2sc3c(c2C(N)=O)CCN(C(C)C)C3)cc1`, the Potency was 20.6 µM (active). In the case of `CCOC(=O)c1ccc(NC(=O)CSc2nc(-c3cccs3)cc(C(F)(F)F)c2C#N)cc1`, the Potency is 16.4 µM (active).

For the molecule `COc1ccc(C2C(C#N)=C(N)Oc3c2ccc2cccnc32)cc1OC` (centres undefined), the Potency was 3.53 µM (active).

Take `Clc1ccccc1/C=N/NC1=Nc2cccc3cccc1c23`: the Potency is 16.4 µM (active). Under `COc1cnc(-c2ccccn2)nc1Oc1ccc(F)cc1F` stands “inactive”. Under `CC1=C(C(=O)Nc2cccc(F)c2)C(c2ccsc2)C2=C(CC(C)(C)CC2=O)N1` (centres undefined) stands 2.8 µM (active); under `O=c1[nH]c2ccccc2n2c(C(F)(F)F)nnc12`, 16.4 µM (active); under `CC#Cc1cc2c(cc1O)CCC1C2CCC2(C)C(O)CCC12` (centres undefined), 5.59 µM (active). Under `CCCN1C=CC(=CC=C(C#N)C#N)C=C1` stands 17.7 µM (active); under `Cc1cc(N2CCCC2)ccc1/C=C1/C(=O)N(C)C(=S)N1C`, “inactive”; under `CN(C)c1ccc(/C=C/c2ccnc3ccccc23)cc1C=O`, 6.51 µM (active). As to `CCOC(=O)N1CCN(C(=O)c2ccccc2-c2ccccc2)CC1`, the Potency was 2.8 µM (active).

In the case of `CCS(=O)(=O)C1=NN2C(=N)/C(=C\c3ccc(SCc4ccco4)o3)C(=O)N=C2S1`, the Potency entry was “inactive”.

On to `CCN(Cc1ccccc1)c1ccc(/C=C(\C#N)c2ccccn2)cc1`, for which the Potency result was “inactive”. In the case of `N#C/C(=C\c1cccnc1)c1nc2ccccc2[nH]1`, the Potency is 14 µM (active). Take `Cc1ccc2c(Cl)c(C)c(N3CCCC3)nc2n1`: the Potency result was “inactive”. Under `CCOC(=O)N1CCc2c(sc3c2C(=O)NC(c2ccc(N(C)C)cc2)N3)C1` (centres undefined) stands 9.2 µM (active); under `CCOc1ccc(NC(=O)N2CC=C(c3c[nH]c4ccccc34)CC2)cc1`, 2.59 µM (active).

In the case of `CCN(CC)c1ccc(/C=C/c2cccc[n+]2C)c(OC)c1`, the Potency was 15.8 µM (active).

On to `CC(=O)Nc1ccc(NC(=O)C/C(C)=N/NC(N)=S)cc1`, for which the Potency result is “inactive”.

Regarding `CCOc1ccc(Cn2c3ccc(OC)cc3c3nc4ccccc4nc32)cc1`, the Potency was 18.4 µM (active).
